Test results reported in PubChem BioAssay AID1159580 (chemical genetic matrix, 2015).
Out of some 5,500 compounds screened, about 2,000 (36%) were called active. Another 18% or so got no clear call; they are omitted. Cut-off read from the data, not from the text of the source: active = normalized growth mostly below about 0.91 (no sharp cut-off); inconclusive = no clear call, values can overlap the other calls; inactive = mostly above about 0.92. The list shows a part of the results.

Test: chemical genetic growth profiling, strain panel (AID 1159580);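 note: tested at 20 µM; growth read once vehicle control cultures reached saturation at 30 °C; 1 = growth at the plate median or of vehicle wells; lower values mean less growth of the strain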
Conditions: growth OD

Measured: normalized growth

CNC(=O)O/N=C(\C)SC
inactive: S. cerevisiae deletion strains, locus YJR075W, strain HOC1, active compounds read low 0.99 | S. cerevisiae deletion strains, locus YKL009W, strain mrt4, active compounds read low 1.02 | S. cerevisiae deletion strains, locus YKL068W, active compounds read low 0.986 | S. cerevisiae deletion strains, locus YKL085W, strain MDH1 (second series), active compounds read low 0.985 | S. cerevisiae deletion strains, locus YKL085W, strain MDH1, active compounds read low 0.985 | S. cerevisiae deletion strains, locus YKL160W, strain elf1, active compounds read low 1 | S. cerevisiae deletion strains, locus YKL190W, strain CNB1, active compounds read low 1 | S. cerevisiae deletion strains, locus YKR001C, strain vps1, active compounds read low 0.999 | S. cerevisiae deletion strains, locus YKR026C, strain gcn3, active compounds read low 0.999 | S. cerevisiae deletion strains, locus YKR091W, strain srl3, active compounds read low 1 | S. cerevisiae deletion strains, locus YLL001W, strain dnm1, active compounds read low 1 | S. cerevisiae deletion strains, locus YLL026W, active compounds read low 1 | S. cerevisiae deletion strains, locus YLL041C, strain sdh2, active compounds read low 0.999 | S. cerevisiae deletion strains, locus YLR027C, strain aat2, active compounds read low 0.987 | S. cerevisiae deletion strains, locus YLR039C, strain RIC1, active compounds read low 1.01 | S. cerevisiae deletion strains, locus YLR058C, strain SHM2, active compounds read low 1.01 | S. cerevisiae deletion strains, locus YLR102C, strain apc9, active compounds read low 0.99 | S. cerevisiae deletion strains, locus YLR113W, strain HOG1, active compounds read low 1.01 | S. cerevisiae deletion strains, locus YLR221C, strain rsa3, active compounds read low 1 | S. cerevisiae deletion strains, locus YLR258W, strain gsy2, active compounds read low 0.994 | S. cerevisiae deletion strains, locus YLR262C, strain YPT6 (second series), active compounds read low 1.03 | S. cerevisiae deletion strains, locus YLR262C, strain YPT6, active compounds read low 1.05 | S. cerevisiae deletion strains, locus YLR268W, strain sec22, active compounds read low 0.994 | S. cerevisiae deletion strains, locus YLR320W, strain mms22, active compounds read low 0.995 | S. cerevisiae deletion strains, locus YLR330W, strain CHS5, active compounds read low 1.01 | S. cerevisiae deletion strains, locus YLR342W, strain FKS1 (second series), active compounds read low 1.02 | S. cerevisiae deletion strains, locus YLR342W, strain FKS1, active compounds read low 0.997 | S. cerevisiae deletion strains, locus YLR357W, strain rsc2, active compounds read low 0.983 | S. cerevisiae deletion strains, locus YLR370C, strain arc18, active compounds read low 1 | S. cerevisiae deletion strains, locus YLR371W, strain rom2, active compounds read low 0.98 | S. cerevisiae deletion strains, locus YLR384C, strain iki3, active compounds read low 1 | S. cerevisiae deletion strains, locus YLR418C, strain cdc73, active compounds read low 1.01 | S. cerevisiae deletion strains, locus YML016C, strain PPZ1, active compounds read low 1.01 | S. cerevisiae deletion strains, locus YML032C, strain rad52, active compounds read low 0.981 | S. cerevisiae deletion strains, locus YML120C, strain ndi1, active compounds read low 1.01 | S. cerevisiae deletion strains, locus YML124C, strain tub3, active compounds read low 0.978 | S. cerevisiae deletion strains, locus YMR058W, strain fet3, active compounds read low 1 | S. cerevisiae deletion strains, locus YMR078C, strain ctf18, active compounds read low 0.985 | S. cerevisiae deletion strains, locus YMR125W, strain sto1, active compounds read low 0.999 | S. cerevisiae deletion strains, locus YMR129W, active compounds read low 0.999 | S. cerevisiae deletion strains, locus YMR205C, strain PFK2, active compounds read low 1.01 | S. cerevisiae deletion strains, locus YMR223W, strain ubp8, active compounds read low 0.991 | S. cerevisiae deletion strains, locus YMR231W, strain pep5, active compounds read low 0.982 | S. cerevisiae deletion strains, locus YMR263W, strain SAP30, active compounds read low 1.02 | S. cerevisiae deletion strains, locus YMR307W, strain GAS1, active compounds read low 1.02 | S. cerevisiae deletion strains, locus YNL067W, strain RPL9B, active compounds read low 1.01 | S. cerevisiae deletion strains, locus YNL071W, strain lat1, active compounds read low 1.01 | S. cerevisiae deletion strains, locus YNL128W, strain TEP1, active compounds read low 1.01 | S. cerevisiae deletion strains, locus YNL153C, strain GIM3, active compounds read low 0.996 | S. cerevisiae deletion strains, locus YNL183C, strain NPR1, active compounds read low 0.997 | S. cerevisiae deletion strains, locus YNL209W, strain ssb2, active compounds read low 0.996 | S. cerevisiae deletion strains, locus YNL233W, strain BNI4, active compounds read low 1.03 | S. cerevisiae deletion strains, locus YNL248C, strain rpa49, active compounds read low 1 | S. cerevisiae deletion strains, locus YNL250W, strain rad50, active compounds read low 0.974 | S. cerevisiae deletion strains, locus YNL271C, strain bni1, active compounds read low 0.991 | S. cerevisiae deletion strains, locus YNL298W, strain CLA4, active compounds read low 0.988 | S. cerevisiae deletion strains, locus YNL307C, strain MCK1, active compounds read low 0.981 | S. cerevisiae deletion strains, locus YNL322C, strain KRE1 (second series), active compounds read low 0.995 | S. cerevisiae deletion strains, locus YNL322C, strain KRE1, active compounds read low 1.01 | S. cerevisiae deletion strains, locus YNR049C, strain mso1, active compounds read low 0.998 | S. cerevisiae deletion strains, locus YNR052C, strain pop2, active compounds read low 0.988 | S. cerevisiae deletion strains, locus YOL006C, strain TOP1, active compounds read low 1.07 | S. cerevisiae deletion strains, locus YOL012C, strain htz1 0.858 | S. cerevisiae deletion strains, locus YOL147C, strain pex11, active compounds read low 0.976 | S. cerevisiae deletion strains, locus YOR001W, strain rrp6, active compounds read low 0.989 | S. cerevisiae deletion strains, locus YOR061W, strain CKA2, active compounds read low 1.01 | S. cerevisiae deletion strains, locus YOR069W, strain VPS5, active compounds read low 1 | S. cerevisiae deletion strains, locus YOR070C, strain gyp1, active compounds read low 0.995 | S. cerevisiae deletion strains, locus YOR080W, strain dia2, active compounds read low 0.996 | S. cerevisiae deletion strains, locus YOR083W, strain WHI5, active compounds read low 1 | S. cerevisiae deletion strains, locus YOR106W, strain vam3, active compounds read low 1.01 | S. cerevisiae deletion strains, locus YOR136W, strain idh2, active compounds read low 0.978 | S. cerevisiae deletion strains, locus YOR144C, strain elg1, active compounds read low 0.977 | S. cerevisiae deletion strains, locus YOR184W, strain ser1, active compounds read low 0.993 | S. cerevisiae deletion strains, locus YOR231W, strain MKK1, active compounds read low 1.05 | S. cerevisiae deletion strains, locus YOR265W, strain rbl2, active compounds read low 1.02 | S. cerevisiae deletion strains, locus YOR270C, strain vph1, active compounds read low 1.02 | S. cerevisiae deletion strains, locus YOR290C, strain snf2, active compounds read low 0.981 | S. cerevisiae deletion strains, locus YOR316C, strain cot1, active compounds read low 0.983 | S. cerevisiae deletion strains, locus YPL051W, strain arl3, active compounds read low 1.02 | S. cerevisiae deletion strains, locus YPL055C, strain LGE1, active compounds read low 1.03 | S. cerevisiae deletion strains, locus YPL078C, strain atp4, active compounds read low 0.997 | S. cerevisiae deletion strains, locus YPL106C, strain sse1, active compounds read low 0.982 | S. cerevisiae deletion strains, locus YPL240C, strain hsp82, active compounds read low 0.998 | S. cerevisiae deletion strains, locus YPL241C, strain CIN2, active compounds read low 1 | S. cerevisiae deletion strains, locus YPL256C, strain CLN2, active compounds read low 1.05 | S. cerevisiae deletion strains, locus YPR119W, strain clb2, active compounds read low 0.985 | S. cerevisiae deletion strains, locus YPR141C, strain kar3, active compounds read low 0.989 | S. cerevisiae deletion strains, locus YPR163C, strain tif3, active compounds read low 0.976 | S. cerevisiae deletion strains, locus YPR167C, strain met16, active compounds read low 0.986 | S. cerevisiae deletion strains, strain wtn01, active compounds read low 0.997 | S. cerevisiae strains, strain wild type, active compounds read low 1
